High-throughput results: PubChem, National Center for Advancing Translational Sciences (NCATS)
Shown is part of a subset that was picked to be rich in hits.
FBPA Giardia inh: Giardia lamblia aldolase inhibition | purified Giardia FBPA | Potency, µM (highest dose often 59.6 µM), hits mostly inhibitors | 290,000 tested, 0.71% active | AID 2451; note: nearly all actives have a fitted effect of over 55% in size
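Giardia FBPA (40 nM reagent) was preincubated 10 min at RT with compound (up to 57.5 uM final), then substrate plus GAPDH/TPI/NAD/arsenate coupling system with diaphorase/resazurin was added; resorufin fluorescence (525/598 nm) was read after 20 min.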
Shiga toxin inh: blocks Shiga toxin action in Vero cells; Vero cells, Shiga toxin protein synthesis inhibition reporter; inhibition, % at 38.7 µM; 290,000 tested, 9.2% active; AID 2315; in the data active = inhibition mostly above about 28%, no sharp cut-off; inactive = mostly below about 43%
Sm TGR inh: inhibitors of Schistosoma mansoni thioredoxin glutathione reductase. Q962Y6. purified TGR, DTNB reduction, TNB absorbance 405 nm. Potency, µM (series often up to 114 µM), actives largely listed as inhibitors. 360,000 tested, 3% active; note: nearly all actives have a fitted effect of over 60% in size
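Kinetic colorimetric format: TGR-catalysed, NADPH-driven DTNB reduction monitored via TNB absorbance. Enzyme dispensed at 20 nM; compound exposure 15 min at room temperature before reaction start.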
Cycloheximide cs: counter-screen hit for Shiga toxin inhibitors, cycloheximide; cell reporter, cycloheximide protein synthesis inhibition counterscreen; max response, %; 300,000 tested, 12% active; AID 2314; in the data active = max response mostly above about 13%, no sharp cut-off; inactive = mostly below about 14%; note: read at 38.3 µM for the half of the compounds with a filed dose
LmPK inh: LmPK (Leishmania mexicana) enzyme inhibition | Q27686 | purified LmPK, Kinase-Glo ATP luminescence, 1 h | Potency, µM (top dose mostly 57.5 µM), hits mostly inhibitors | 290,000 tested, 0.37% active
Target sequence (Q27686 whole entry, looked up): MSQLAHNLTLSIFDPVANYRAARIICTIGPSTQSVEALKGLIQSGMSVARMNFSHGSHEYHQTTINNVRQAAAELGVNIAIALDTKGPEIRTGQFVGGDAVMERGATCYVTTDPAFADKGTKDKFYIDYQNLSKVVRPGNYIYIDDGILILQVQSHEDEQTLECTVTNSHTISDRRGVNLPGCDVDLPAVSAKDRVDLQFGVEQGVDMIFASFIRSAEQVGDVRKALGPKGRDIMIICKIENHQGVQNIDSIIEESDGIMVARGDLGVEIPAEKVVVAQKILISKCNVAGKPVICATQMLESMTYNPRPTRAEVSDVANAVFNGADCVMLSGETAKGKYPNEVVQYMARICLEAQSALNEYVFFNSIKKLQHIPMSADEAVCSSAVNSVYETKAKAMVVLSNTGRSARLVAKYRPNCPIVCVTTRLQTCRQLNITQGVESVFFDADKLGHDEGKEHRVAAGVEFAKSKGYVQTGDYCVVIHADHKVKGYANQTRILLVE
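Purified LmPK (0.1 nM) converted ADP (0.1 mM) to ATP with PEP (0.5 mM) in imidazole buffer pH 7.2 with KCl and MgCl2, 1 h at room temperature. ATP was read by Kinase-Glo luminescence; data normalized to uninhibited and no-enzyme controls.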
TbPYK inhibitor: T. brucei pyruvate kinase inhibition | Q57TT1 | TbPYK enzyme, Kinase-Glo Plus ATP luminescence, 45 min | Potency, µM (series often up to 76.8 µM), actives largely listed as inhibitors | 410,000 tested, 0.12% active | AID 624173; note: nearly all actives have a fitted effect of over 50% in size
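Screened from lowest to highest concentration, compounds were pinned into TbPYK/substrate mixtures, and ADP (130 uM final) was added. Plates sat at room temperature for 45 min prior to Kinase-Glo Plus detection by luminescence.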
A number is an active result; . = inactive; ? = inconclusive; / = not tested or not shown; + = active, no number; ! = not active in a repeat; [ ] = dose if it differs, or a comment. Unless noted, calls come from the whole dose curve; as a rule, active = well fitted curve in the direction sought with a large enough effect; inconclusive = small, poorly fitted or top-dose-only effect, or another doubt; inactive = no such curve, though single readings can be large; an effect the other way counts as inactive or inconclusive.

SMILES	FBPA Giardia inh	Shiga toxin inh	Sm TGR inh	Cycloheximide cs	LmPK inh	TbPYK inhibitor
COc1ccc2c(c1)C(c1ccc(Cl)cc1)NC(=O)C2 (stereo not drawn)	/	/	.	/	/	.
COc1ccc(N=C2C(=Nc3ccc(OC)cc3)N(c3ccccc3)C(=S)N2C(=O)c2ccc(Cl)cc2)cc1	.	63.2	.	42.6	.	/
O=C(COC(=O)C1CCC1)c1c[nH]c2ccccc12	/	/	.	/	/	.
COc1cc(OC)cc(C(=O)Nc2ccc3c(c2)N(C2CCCC2)C(=O)c2ccccc2S3)c1	/	/	.	/	/	.
CS(=O)(=O)c1ccc(C(=O)Nc2cc(S(C)(=O)=O)ccc2Cl)cc1	.	.	.	.	.	.
Cc1ccc(Nc2nnc(SCn3nnc4ccccc4c3=O)s2)cc1	.	116	.	31	.	.
O=S(=O)(c1ccccc1)n1ccc(-c2cnc(-c3ccccc3)s2)n1	.	.	.	10.5	.	.
Fc1cccc(Cl)c1/C=C/c1cnc2ccccc2n1	.	75.5	.	48.5	.	?
Cc1cc2oc(=O)cc(CN3CCc4ccccc43)c2cc1Cl	.	.	.	.	.	.
Fc1ccc(Cn2ccc(-c3cnc(-c4ccccc4)s3)n2)cc1	.	.	.	39.3	.	.
COc1cccc(CNc2ccc(F)c(Cl)c2)c1OC	.	.	.	.	.	.
COC(=O)c1ccc(/C=C/C(=O)c2cccc(OC)c2)cc1	.	51.6	.	69.8	.	.
S=c1[nH]nc(-c2ccco2)n1/N=C/c1ccccn1	?	.	.	.	.	/
CCc1ccc(Nc2nc(C)cc(C)n2)cc1	?	52.4	.	52.6	.	.
CC(=O)Nc1ccc(S(=O)(=O)NCc2ccncc2)cc1	.	.	.	.	.	.
COc1ccc(NC(=O)c2ccc3c(c2)NC(=O)CS3)cc1S(=O)(=O)Nc1ccc(Br)cc1	.	.	/	.	.	.
CCOc1ccc(C(=O)N2CCCCCC2)cc1	.	.	.	.	.	.
C/C(=N\NC(=O)C1CC1)c1cccc(NC(=O)c2cccc(Cl)c2)c1	.	.	.	.	.	/
O=C(NCc1cccc(F)c1)C1CCN(c2nn3cc(-c4ccc(F)cc4)nc3s2)CC1	/	/	.	/	/	.[15.4 µM]
O=C(OCc1nnc(-c2ccc([N+](=O)[O-])cc2)o1)c1ccc(F)c(S(=O)(=O)N2CCOCC2)c1	/	/	.	/	/	.
O=C(c1ccc(F)cc1)n1ccc(-c2cnc(-c3ccccc3)s2)n1	.	73.4	.	41.5	.	.
Cc1cccc(-n2ccnc2SCC(=O)Nc2cccc3ccccc23)c1	/	/	.	/	/	.
Cc1c([N+](=O)[O-])c(C(=O)Nc2ccc3c(c2)OCCO3)nn1C	.	85	.	52	14µM	?
COc1ccc2oc(=O)c(C(=O)Nc3cccc(C(C)=O)c3)cc2c1	.	/	.	.	.	.
Cc1oc2cc3oc(=O)cc(C)c3cc2c1C	.	.	.	22	.	.
SMILES	FBPA Giardia inh	Shiga toxin inh	Sm TGR inh	Cycloheximide cs	LmPK inh	TbPYK inhibitor
CC(C)NS(=O)(=O)c1ccc2c(c1)oc(=O)n2C	.	.	89.1µM	.	.	.
O=C(NCc1ccccn1)C(=O)Nc1cccc2ccccc12	.	.	.	.	.	.
Cc1ccc(OCc2n[nH]c(=S)n2-c2ccccc2)cc1C	.	.	.	.	?	?
FC(F)(F)c1ccccc1NC(=S)Nc1cccc2cnccc12	?	.	35µM	.	.	.
Cc1cc(N2CCOCC2)nc2ccc(Cl)cc12	.	61.6	.	41.0	.	.
O=C(O)c1nc(=O)[nH]c(=O)[nH]1	/	/	/	/	/	.
COc1cccc(CNC(=O)CSc2ccc(-c3ccco3)nn2)c1	.	.	8.9µM	.	.	.
c1csc(-c2noc(CN3CCc4sccc4C3)n2)c1	.	39	.	34	.	.
C/C(=N\NC(=O)c1cc(O)ccc1O)c1cccc(NC(=O)c2cccc(Cl)c2)c1	/	70.7	63.1µM	40.7	.	.
COc1ccccc1-n1cnc2cc(NCc3ccccn3)ccc21	.	113	.	38	.	.
Cc1ccc(-n2c(CCc3ccccc3)n[nH]c2=S)cc1C	.	/	.	.	14.1µM	?
Cc1cc(C)n(C(=O)c2cc3sccc3[nH]2)n1	.	64	.	30	.	.
CCOC(=O)CSc1nc2sc3c(c2c(=O)n1Cc1ccccc1)CCC(C(C)(C)C)C3 (stereo not drawn)	/	/	.	/	/	.
Cc1c(O)c(CN2CCCC2)cc2c1oc(=O)c1ccccc12	.	.	50.1µM	.	.	.
CSCCC(NS(=O)(=O)c1ccc2c(c1)oc(=O)n2C)C(=O)N1CCN(c2cc(Cl)ccc2C)CC1 (stereo not drawn)	/	/	.	/	/	.
COCc1n[nH]c(=S)n1-c1ccccc1	?	.	.	.	.	?
CCOCCCNC(=O)c1cc2c(=O)n(C)c3ccccc3c2n1C	/	/	.	/	/	.
COCCNc1ncnc2ccc(-c3ccccc3C)cc12	.	/	/	/	/	/
O=C(CSc1ccc(-c2ccco2)nn1)NCc1ccccc1	.	.	35µM	.	.	.
COCCNc1nc(-c2cc3ccccc3o2)cs1	.	74.1	.	82.7	.	.
CC(C)CCn1c(=O)c2sccc2n2c(CCCC(=O)Nc3ccc(C(C)C)cc3)nnc12	/	/	.	/	/	.
CCC(C)C(NC(=O)C(Cc1ccc(O)cc1)NC(=O)OCc1ccccc1)C(=O)OC (stereo not drawn)	/	/	/	/	/	.
N#CCSc1nc2[nH]ncc2c(=O)n1-c1ccccc1Br	.	.	.	.	11µM	.
CC(=O)Nc1ccc(NC(=O)/C=C/c2ccccc2)cc1	.	33.4	.	24.9	.	.
COc1ccc(Cl)cc1NC(=O)CSC1=Nc2ccccc2C2=NC(CC(=O)NCc3cccs3)C(=O)N12 (stereo not drawn)	/	/	.	/	/	.
SMILES	FBPA Giardia inh	Shiga toxin inh	Sm TGR inh	Cycloheximide cs	LmPK inh	TbPYK inhibitor
COc1ccc(C(=O)Cc2cc(OC)c(OC)cc2[N+](=O)[O-])c(OC)c1	.	.	.	.	.	.
Nc1nc(-c2ccc(Cl)cc2)nn1C(=O)c1cccnc1	.	31.2	.	24.9	.	.
CSc1nc(-c2ccc(Cl)cc2)nn1C(=O)c1ccccc1	.	112.5	.	24.2	.	.
COc1ccc(/C=C2/N=C3CCCCCN3C2=O)cc1	.	74.9	.	30.2	.	.
Cn1c(C(=O)N2CCCCCC2)cc2c(=O)n(C)c3ccccc3c21	.	.	.	19.6	.	.
COc1ccc(Nc2nc(C)cc(C)n2)cc1Cl	?	.	.	26.3	.	.
Cc1nn(Cc2ccccc2)c(C)c1N	?	.	.	.	.	.
CC(C)Cn1nc(NC(=O)c2ccco2)c2cc3ccccc3nc21	.	.	50µM	.	.	.
CCc1ccc(C(c2ccccc2)c2c[nH]c3ccc(C)cc23)s1 (stereo not drawn)	/	/	.	/	/	.
CCCOc1ccc(N2C(=O)CC(N3CC=C(c4ccccc4)CC3)C2=O)cc1 (stereo not drawn)	.	.	28µM	.	.	.
